The campaign covered roughly 52,000 compounds. About 4,300 (8.3%) were called active. The sample holds actives, similar compounds and a random draw of the others, so the mix is not that of the screen. Values without a mark were called inactive. No stated cut-off is given here; in the data, active means survival mostly below about 52% (no sharp cut-off); inactive means mostly above about 56%.
tested on: DeltatarO mutant; assay: growth inhibition of S. aureus wild type versus tarO mutant, primary screen, teichoic acid synthesis inhibitors, RN4220, OD600 (AID 463173); conditions: OD600, 18 h, stronger effect = lower value, screened at 18.75 µg/mL (by protocol)

Row | SMILES | survival
1 | CC(Nc1ccc(-c2nc(-c3cccnc3)no2)cc1[N+](=O)[O-])c1ccccc1 (configuration not stated) | 79%
2 | Cc1cc(Nc2cccc(Cl)c2)nc2ccc(NC(=O)Cc3ccc(Cl)cc3)cc12 | 105%
3 | COc1ccccc1CNC(=O)CCCn1c(=O)c2ccccc2n(CC(=O)Nc2c(C)cc(C)cc2C)c1=O | 166%
4 | COc1ccc2c(c1)c1c(c(=O)n(Cc3ccccc3)c(=O)n1CC(=O)NCc1ccccc1)n2C | 91%
5 | O=C(O)c1ccc2oc(=O)n(Cc3ccccc3)c2c1 | 94%
6 | Cc1ccc(C)c(S(=O)(=O)c2nnn3c2nc(NC2CCCCC2)c2sccc23)c1 | 40%
7 | CCc1ccc(Cn2c(CNS(=O)(=O)c3ccc4c(c3)CCCC4)nc3cccnc32)cc1 | 102%
8 | CCc1cccc(NC(c2ccccc2)c2nnc(-c3ccccc3F)o2)c1 (configuration not stated) | 11% (active)
9 | CN1CCN(Cc2c(O)ccc3cc(-c4ccccc4)c(=O)oc23)CC1 | 105%
10 | O=S(=O)(NCCc1csc2nc(-c3ccccc3)nn12)c1ccc(Cl)s1 | 86%
11 | COCCNc1c(-c2ccc(N)cc2)nc2ccc(C)cn12 | 65%
12 | COc1ccc(S(=O)(=O)N2CCC(Oc3ccc(-n4cnnn4)cc3)CC2)cc1 | 90%
13 | Cn1cc(-c2nnc(-c3ccccc3)o2)c2ccccc21 | 94%
14 | COc1ccc(CCNC(=O)C(C)n2nc(C)c3sc4ccccc4c3c2=O)c(OC)c1 (configuration not stated) | 58%
15 | Cc1nc2ccn(Cc3cccs3)c(=O)c2cc1C(=O)NCc1ccc(Cl)cc1 | 49%
16 | Cc1sc2ncn(CC(=O)N3CCN(c4cccc(Cl)c4)CC3)c(=O)c2c1S(=O)(=O)N1CCN(c2ncccn2)CC1 | 63%
17 | COc1cc(OC)cc(C(=O)Nc2ccc(S(=O)(=O)Nc3ncccn3)cc2)c1 | 82%
18 | Cn1c(=O)n(C)c2cc(N3CCOCC3)c(NC(=O)c3ccc(Cl)cc3)cc21 | 87%
19 | CCc1ccccc1NC(=O)C1(S(=O)(=O)c2ccc(Cl)cc2)CC1 | 90% (active)

Row | SMILES | survival
20 | O=C(CCC1CCCC1)N1CCc2c([nH]c3ccccc23)C1c1ccc(F)cc1 (configuration not stated) | 99%
21 | C=Cc1ccc(CN2C(=O)N(c3ccc(CC)cc3)S(=O)(=O)c3ccccc32)cc1 | 6% (active)
22 | CCc1ccccc1N(C)C(=O)c1cc2c(=O)oc3ccccc3c2s1 | 42%
23 | CCN1C(=O)C2(c3ccccc31)c1c(oc3ccccc3c1=O)C(=O)N2CCOC (configuration not stated) | 67%
24 | COC(=O)c1ccc(NC(=O)c2cccc3c2C(=O)N(C2CCCCC2)C3)cc1 | 80%
25 | CCOc1ccc(CCNC(=O)c2oc(=O)c3ccccc3c2-c2ccc(C)cc2)cc1OCC | 70%
26 | Cc1nn(-c2ccccc2)c(OC(=O)c2ccccc2)c1S(=O)(=O)c1ccccc1 | 81%
27 | CCN1CCN(Cc2c(O)ccc3c(=O)c(Oc4ccccc4C(C)C)c(C(F)(F)F)oc23)CC1 | 51% (active)
28 | COc1ccc(CCNC(=O)c2cc3c(s2)-c2ccccc2OC3)cc1OC | 49%
29 | N#CC(C#N)=Cc1ccc(-c2cccc(C(F)(F)F)c2)o1 | 114%
30 | CCN1CCN(c2c(S(=O)(=O)c3ccc(C)c(C)c3)cnc3cc(OC)c(OC)cc23)CC1 | 75%
31 | CCCn1c(=O)n(-c2ccccc2Cl)c(=O)c2sc3ccccc3c21 | 95%
32 | O=C(NCc1cccc(F)c1)c1ccc(NC(=O)c2nsc3ccccc23)cc1 | -2% (active)
33 | Cc1cccc(CSc2nc3c(c(=O)[nH]2)C(c2cccc(O)c2)CC(=O)N3)c1 (configuration not stated) | 110%
34 | CCOC(=O)c1cc2c(=O)n3ccccc3nc2n(Cc2ccco2)c1=NC(=O)c1ccc(C)c(C)c1 | 34% (active)
35 | Cc1nc(NC2CCN(Cc3nnnn3Cc3ccc4c(c3)OCO4)CC2)[nH]c(=O)c1C | 94%
36 | Cc1cc(C)cc(OCC(=O)Nc2ccc(-c3nc4ccccc4o3)cc2)c1 | 51%
37 | CCOc1ccc(Nc2c(S(=O)(=O)c3ccc(C)cc3)cnc3ccc(OC)cc23)cc1 | 59%
38 | Cc1cccc(C(=O)N2CCCCC2CCN2CCCCC2)c1 (configuration not stated) | 80%

Row | SMILES | survival
39 | CCc1ccc(OCC2c3cc(OC)c(OC)cc3CCN2C(=O)Cc2ccc(OC)c(OC)c2)cc1 (configuration not stated) | 76%
40 | Cc1cc(OCC(=O)N2CCC(c3nc4ccccc4s3)CC2)ccc1Cl | 23% (active)
41 | COc1ccc(CCNC(=O)CCCn2c(=O)c3ccccc3n(Cc3cccc(Cl)c3)c2=O)cc1OC | 72%
42 | COc1ccccc1/C=C/C(=O)Nc1nc2n(n1)C(c1ccc(F)cc1)C=C(c1ccccc1)N2 (configuration not stated) | 65%
43 | Cc1ccc2c(=O)cc(C(=O)Nc3ccc(S(=O)(=O)N4CCCCCC4)cc3)oc2c1 | 106%
44 | CCc1cccc(NC(=O)C(Cc2ccccc2)NS(=O)(=O)c2ccc3c(c2)c(=O)n(C)c(=O)n3C)c1 (configuration not stated) | 54%
45 | Cc1ccccc1NC(=O)/C(C#N)=C/c1ccc(Cl)cc1Cl | 32% (active)
46 | COCc1cc(C)nc2sc3c(c12)NC(c1ccc(O)cc1)N(c1ccc(OC)cc1)C3=O (configuration not stated) | 76%
47 | CCOC(=O)c1c(S(=O)(=O)N2CCCC(C(=O)Nc3cccc(C#N)c3)C2)c(C)n(C)c1C (configuration not stated) | 67%
48 | Cc1cc(C)cc(NC(=O)CCn2cnc3ccccc3c2=O)c1 | 77%
49 | Cc1ccc2[nH]c(C)c(CCNC(=O)c3cc4cc(Br)ccc4oc3=O)c2c1 | 37% (active)
50 | Cc1ccc(NC(=O)c2nc(S(C)(=O)=O)ncc2N(Cc2ccco2)Cc2cccs2)cc1C | 40% (active)
51 | CCOc1ccc2nc(NCCNC(=O)Nc3cccc(Cl)c3)c(C#N)cc2c1 | 82%
52 | CCCCSCCCNC(=O)c1c[nH]c2ccc(S(=O)(=O)Nc3cccc(OC)c3)cc2c1=O | 90%
53 | COc1ccc(NC(=O)CN(c2ccccc2OC)S(C)(=O)=O)c(OC)c1 | 75%
54 | Cc1ccc(CNC(=O)CSC2=Nc3ccccc3C3=NC(C)C(=O)N23)cc1 (configuration not stated) | 71%
55 | Cc1ccccc1NC(=O)Cn1c(=O)n(Cc2ccccc2)c(=O)c2c(C)c(C)sc21 | 136%
56 | CCOc1ccc(-n2c(SCC(=O)Nc3ccccc3OC)nc3c(oc4ccccc43)c2=O)cc1 | 69%
57 | Cc1ccc(CSCCNC(=O)C2CCN(S(=O)(=O)Cc3ccccc3)CC2)cc1 | 99%
